This is an account of results in PubChem BioAssay AID463173 (ICCB-Longwood Screening Facility, Harvard Medical School, 2010).

Out of some 52,000 compounds screened, about 4,300 (8.3%) were called active. This is one part of a sample in which actives are shown more often than they occur. Cut-off read from the data, not from the text of the source: active = survival mostly below about 52% (no sharp cut-off); inactive = mostly above about 56%.

For the assay, the system named is DeltatarO mutant. The experiment in a line: growth inhibition of S. aureus wild type versus tarO mutant, primary screen, teichoic acid synthesis inhibitors, RN4220, OD600 (AID 463173). To be noted: OD600, 18 h, active compounds read low, screened at 18.75 µg/mL (by protocol).
Take `O=C(CN1CCN(c2ccc(F)cc2)CC1)N1CCCC1`: the survival is 83% (inactive).
Under `COC(=O)c1ccc(Cn2nnc3sc4c(c3c2=O)CCCC4)cc1` stands 74% (inactive); under `COC(=O)c1ccccc1NC(=O)Cn1cnc2sc(C)c(S(=O)(=O)N3CCC(C)CC3)c2c1=O`, 59% (inactive); under `Cc1ccc(S(=O)(=O)Nc2nc3n(n2)C(c2ccc(F)cc2)C=C(c2ccccc2)N3)cc1` (stereo unspecified), 29% (active).
The result for `CCc1ccccc1NC(=O)C(CC)Oc1ccccc1-c1nnc(-c2ccccc2)o1` (stereo unspecified) reads 32% (active); that for `N#C/C(=C\c1ccc(-c2ccc(Cl)c(C(=O)O)c2)o1)c1nc2ccccc2[nH]1`, 55% (active); that for `CCOc1ccccc1NC(=O)CN1C(=O)C(=O)c2ccccc21`, 94% (inactive).
Under `CC(=O)Nc1ccc(S(=O)(=O)Nc2ccc(-c3cn4c(C)csc4n3)cc2)cc1` stands 89% (inactive); under `CC(=O)c1cccc(NC(=O)Cn2c(=O)c(CNc3ccc(C)cc3)cc3cc4c(cc32)OCCO4)c1`, 91% (inactive); under `Cc1ccc(C)c(Cn2c3ccccc3c3cnn(CC(=O)NCC(C)c4ccccc4)c(=O)c32)c1` (stereo unspecified), 72% (inactive).
`CCc1ccc(NC(=O)Cn2ccn(-c3ccc(OC)cc3)c(=O)c2=O)cc1`: the survival is 67% (inactive).
As for `Cc1cccc2c(=O)cc(CSc3ccccc3NC(=O)c3cccc(Br)c3)[nH]c12`, the survival is 86% (inactive).
In the case of `CCOc1cc(S(=O)(=O)N(C)C2CCCCC2)c(OCC)cc1-n1cnnn1`, the survival is 99% (inactive).
Under `Cc1ccc(NC(=O)CCCn2nc(C)c3c(C)n(-c4ccccc4)nc3c2=O)c(Cl)c1` stands 89% (inactive); under `COc1cc2c(=O)c(S(=O)(=O)c3ccc(F)cc3)cn(Cc3ccccc3C)c2cc1OC`, 55% (inactive).
Under `O=[N+]([O-])c1cc(-c2nc(-c3ccccc3)no2)ccc1NCc1ccco1` stands 64% (inactive); under `COc1ccccc1N1CCN(c2ncnc3c2cnn3-c2ccc(C)cc2)CC1`, 91% (inactive); under `O=C(CCC1N=C2c3ccccc3N=C(SCc3ccccc3F)N2C1=O)NCc1ccc(F)cc1` (stereo unspecified), 69% (inactive).
The result for `O=C1CCC(=O)N1CC(=O)N1CCCc2ccccc21` reads 85% (inactive); that for `Cc1ccc(C)c(NC(=O)CCCn2nc(C)c3sc4ccccc4c3c2=O)c1`, 85% (inactive); that for `COc1ccc(C(=O)Nc2nc3c(s2)CCc2cc(OC)ccc2-3)cc1`, 35% (active).
On to `Cn1c(C(=O)N2CCCC(C(=O)N3CCN(c4ccccc4)CC3)C2)cc2sccc21` (stereo unspecified), for which the survival is 89% (inactive).
As to `COc1cc(-c2nc(-c3ccccc3)c(-c3ccc(Br)cc3)[nH]2)cc(OC)c1O`, the survival was 0% (active).
The result for `CCc1ccc(NC(=O)N2CCN(C(=O)c3nsc4ccccc34)CC2)cc1` reads 87% (inactive).
Under `Cn1c(SCC(N)=O)nc2c([nH]c3ccccc32)c1=O` stands 88% (inactive).
Regarding `O=C(Nc1cccc(OC(=O)c2ccco2)c1)c1ccccc1`, the survival was 58% (inactive).
